Hit rate of the full screen: of about 330,000 compounds, about 2,600 (0.79%) were called active.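 Rule for the calls: active = mean ATP rescue above about 67%, or every replicate alone reaching that limit (limit read from the data, passing the limit was not always enough); inconclusive = no clear call, values can overlap the other calls; inactive = mean under the limit and some replicate under it.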 Many of the other results were omitted from the sample, so actives are more common in it than they were.
assay: suppressors of statin myotoxicity in C2C12 myotubes, primary screen, cell-based, single point, plate reader (AID 602340); details: C2C12 myotubes + simvastatin, ATP luminescence, 48 h; at 7.49 µM; stronger effect = higher value; scaled: DMSO 0, geranylgeraniol control 100;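 note: myotubes were challenged with 10 µM simvastatin during compound exposure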

**Q.** For `O=C(/C=C/Sc1ncn[nH]1)c1ccc(Cl)cc1`, which rescue of ATP level is on record?
**A.** Its rescue of ATP level is 122% (active).

**Q.** For `CN(CCO)Cc1csc2ccc(Br)cc12`, which rescue of ATP level is on record?
**A.** The rescue of ATP level was 14.5% (inactive).

**Q.** Which rescue of ATP level does the source give for `COc1ccccc1-c1nnc(SCC(=O)N2CC(C)CC(C)C2)o1` (stereo not given) here?
**A.** Its rescue of ATP level is 120% (active).

**Q.** For `CC(=O)N(C)C[C@H]1Oc2cc(C#CC3CC3)ccc2S(=O)(=O)N([C@H](C)CO)C[C@@H]1C`, which rescue of ATP level is on record?
**A.** The rescue of ATP level was 9.57% (inactive).

**Q.** For `COc1ccccc1-c1cnc2c(c1)C(=O)N([C@H](C)CO)C[C@@H](C)[C@@H](CN(C)Cc1ccncc1)O2`, which rescue of ATP level is on record?
**A.** The rescue of ATP level was 41.2% (inactive).

**Q.** With `COCC(=O)Nc1ccc2c(c1)OC[C@H](C)N(C(=O)c1cnccn1)C[C@@H](C)[C@H](OC)CN(C)C2=O` as the compound, how does the rescue of ATP level read?
**A.** Its rescue of ATP level is 3.92% (inactive).

**Q.** Which rescue of ATP level does the source give for `COCC(=O)N1C[C@H]2[C@@H](c3ccccc31)[C@@H](CO)N2C(=O)NC(C)C` here?
**A.** The rescue of ATP level was 17% (inactive).

**Q.** Which rescue of ATP level does the source give for `CC(=O)Nc1ccc(C(=O)CSc2nnc(Cc3ccccc3)o2)cc1` here?
**A.** Its rescue of ATP level is 1.31% (inactive).

**Q.** With `CO[C@@H]1CN(C)C(=O)c2cc(NC(=O)NC3CCCCC3)ccc2OC[C@H](C)N(CC2CCOCC2)C[C@H]1C` as the compound, how does the rescue of ATP level read?
**A.** The rescue of ATP level was -0.27% (inactive).

**Q.** Which rescue of ATP level does the source give for `O=C(C[C@H]1C[C@@H]2c3cc(NC(=O)CC4CC4)ccc3O[C@@H]2[C@H](CO)O1)NCc1cccnc1` here?
**A.** The rescue of ATP level was -11% (inactive).

**Q.** With `O=C(O)C1CC=C(Cl)CC1C(=O)NCc1ccccc1` (stereo not given) as the compound, how does the rescue of ATP level read?
**A.** Its rescue of ATP level is -8.07% (inactive).

**Q.** For `COCC(=O)N[C@H]1C=C[C@H](CC(=O)N2CCCCC2)O[C@H]1CO`, which rescue of ATP level is on record?
**A.** Its rescue of ATP level is 6.62% (inactive).

**Q.** For `O=C(C[C@@H]1CC[C@@H]2[C@H](COC[C@H](O)CN2CC2CCOCC2)O1)NCC1CCCCC1`, which rescue of ATP level is on record?
**A.** The rescue of ATP level was 1.6% (inactive).

**Q.** For `O=C(c1cc(-c2cccs2)on1)N1CCCCC1`, which rescue of ATP level is on record?
**A.** The rescue of ATP level was 36% (inactive).

**Q.** For `CN1C(=O)c2cc(NS(C)(=O)=O)ccc2OC[C@H]2O[C@H](CC(=O)NCc3ccccc3)CC[C@H]21`, which rescue of ATP level is on record?
**A.** Its rescue of ATP level is -11.2% (inactive).

**Q.** For `CCCC(=O)N(CCc1ccccc1)Cc1nc2ccccc2c(=O)[nH]1`, which rescue of ATP level is on record?
**A.** Its rescue of ATP level is 4.48% (inactive).

**Q.** With `CCC(=O)N(C)C[C@H]1[C@H](c2ccc(C3=CCCCC3)cc2)[C@@H](CO)N1C(C)=O` as the compound, how does the rescue of ATP level read?
**A.** The rescue of ATP level was 16.5% (inactive).

**Q.** With `CS(=O)(=O)N1CCN(c2cccc(Cl)n2)CC1` as the compound, how does the rescue of ATP level read?
**A.** Its rescue of ATP level is 109% (active).

**Q.** For `Cc1ccc(C(=O)NC23CC4CC(CC(C4)C2)C3)c(Cl)c1`, which rescue of ATP level is on record?
**A.** Its rescue of ATP level is -14.4% (inactive).

**Q.** With `COc1ccc(NC(=O)Nc2cccc3c2O[C@H](CN(C)C(=O)Nc2cccc4ccccc24)[C@H](C)CN([C@H](C)CO)C3=O)cc1` as the compound, how does the rescue of ATP level read?
**A.** Its rescue of ATP level is 60% (inactive).
